Measured values: PubChem BioAssay AID1159580 (chemical genetic matrix, 2015)
“And” between values parts separate entries of the source, which are not always exact repeats. Identical values can stand only once. Out of some 5,500 compounds screened, about 2,000 (36%) were called active. Roughly 18% stayed inconclusive and do not appear here. No stated cut-off is given here; in the data, active means normalized growth mostly below about 0.91 (no sharp cut-off); inconclusive means no clear call, values can overlap the other calls; inactive means mostly above about 0.92. The list shows a part of the results.

Assay: chemical genetic growth profiling, strain panel (AID 1159580);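 further: tested at 20 µM; growth read once vehicle control cultures reached saturation at 30 °C; 1 = growth at the plate median or of vehicle wells; lower values mean less growth of the strain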
Details: S. cerevisiae deletion strains, growth OD

Measured: normalized growth

CCN1CCN(C(=O)NC(C(=O)N[C@@H]2C(=O)N3[C@@H]2SC(C)(C)[C@@H]3C(=O)O)c2ccccc2)C(=O)C1=O (stereo partly specified)
inactive: locus YAL013W, strain DEP1, active compounds read low 1.01 | locus YAL021C, strain ccr4, active compounds read low 1 | locus YAL026C, strain drs2, active compounds read low 0.999 | locus YAL030W, strain snc1, active compounds read low 1.01 | locus YBL061C, strain skt5, active compounds read low 0.999 | locus YBR009C, strain hhf1, active compounds read low 1.02 | locus YBR021W, strain FUR4, active compounds read low 1.01 | locus YBR023C, strain chs3, active compounds read low 1.01 | locus YBR171W, strain sec66, active compounds read low 1 | locus YBR229C, strain ROT2, active compounds read low 1.01 | locus YBR231C, strain swc5, active compounds read low 0.98 | locus YBR279W, strain paf1, active compounds read low 1 | locus YCL011C, strain gbp2, active compounds read low 1.02 | locus YCL016C, strain dcc1, active compounds read low 1 | locus YCL029C, strain bik1, active compounds read low 1.02 | locus YCL061C, strain MRC1, active compounds read low 0.995 | locus YCL069W, strain vba3, active compounds read low 0.99 | locus YCR088W, strain abp1, active compounds read low 1 | locus YDL005C, strain med2, active compounds read low 0.988 | locus YDL035C, strain GPR1, active compounds read low 0.988 | locus YDL040C, strain nat1, active compounds read low 0.989 | locus YDL074C, strain BRE1, active compounds read low 0.993 | locus YDL101C, strain DUN1, active compounds read low 1.02 | locus YDL134C, strain PPH21, active compounds read low 1.01 | locus YDL185W, strain tfp1, active compounds read low 1.02 | locus YDL192W, strain arf1, active compounds read low 1.01 | locus YDR001C, strain nth1, active compounds read low 0.991 | locus YDR069C, strain doa4, active compounds read low 0.997 | locus YDR101C, strain arx1, active compounds read low 1.01 | locus YDR137W, strain rgp1, active compounds read low 0.975 | locus YDR150W, strain NUM1, active compounds read low 1.02 | locus YDR159W, strain sac3, active compounds read low 1 | locus YDR162C, strain NBP2, active compounds read low 0.997 | locus YDR195W, strain ref2 0.959 | locus YDR297W, strain sur2, active compounds read low 0.996 | locus YDR318W, strain mcm21, active compounds read low 1.02 | locus YDR334W, strain swr1, active compounds read low 1 | locus YDR335W, strain msn5, active compounds read low 0.999 | locus YDR388W, active compounds read low 1.01 | locus YDR392W, strain spt3, active compounds read low 1.03 | locus YDR502C, strain sam2, active compounds read low 1.01 | locus YEL003W, strain gim4, active compounds read low 1.01 | locus YEL037C, strain rad23, active compounds read low 0.997 | locus YEL061C, strain CIN8 (second series), active compounds read low 1 | locus YEL061C, strain CIN8, active compounds read low 1.01 | locus YER015W, strain faa2, active compounds read low 0.992 | locus YER016W, strain bim1, active compounds read low 1 | locus YER110C, active compounds read low 1.02 | locus YER111C, strain swi4, active compounds read low 1 | locus YER155C, strain BEM2 (second series), active compounds read low 0.993 | locus YER155C, strain BEM2, active compounds read low 0.991 | locus YER167W, strain BCK2, active compounds read low 1.01 | locus YFR010W, strain ubp6, active compounds read low 0.984 | locus YGL078C, strain dbp3, active compounds read low 1.01 | locus YGL086W, strain mad1, active compounds read low 1.02 | locus YGL167C, strain pmr1, active compounds read low 1 | locus YGL173C, strain kem1, active compounds read low 0.991 | locus YGL227W, strain vid30, active compounds read low 0.989 | locus YGL240W, strain doc1, active compounds read low 0.975 | locus YGL248W, strain PDE1, active compounds read low 1.01 | locus YGL253W, strain hxk2, active compounds read low 0.999 | locus YGR078C, strain PAC10, active compounds read low 1.02 | locus YGR135W, strain pre9, active compounds read low 1 | locus YGR229C, strain SMI1, active compounds read low 1 | locus YGR252W, strain gcn5, active compounds read low 1.01 | locus YHR013C, strain ard1, active compounds read low 0.975 | locus YHR027C, strain rpn1, active compounds read low 0.996 | locus YHR030C, strain SLT2, active compounds read low 1.01 and 1 | locus YHR079C, strain IRE1 (second series), active compounds read low 1.02 | locus YHR079C, strain IRE1, active compounds read low 1.01 | locus YHR094C, strain hxt1, active compounds read low 1.01 | locus YHR129C, strain ARP1, active compounds read low 1 | locus YHR142W, strain chs7, active compounds read low 0.998 | locus YHR200W, strain rpn10, active compounds read low 1.01 | locus YIL066C, strain RNR3, active compounds read low 1.01 | locus YIL073C, strain SPO22, active compounds read low 1.05 | locus YIL125W, strain kgd1, active compounds read low 1.01 | locus YIR030C, strain dcg1, active compounds read low 1.01 | locus YJL092W, strain hpr5, active compounds read low 1 | locus YJL095W, strain BCK1 (second series), active compounds read low 1 | locus YJL095W, strain BCK1, active compounds read low 1 and 0.999 | locus YJL115W, strain asf1, active compounds read low 0.996 | locus YJL129C, strain trk1, active compounds read low 0.993 | locus YJL134W, strain LCB3, active compounds read low 1.01 | locus YJL154C, strain vps35, active compounds read low 1 | locus YJL164C, strain tpk1, active compounds read low 0.99 | locus YJL166W, strain qcr8, active compounds read low 0.992 | locus YJL168C, strain set2, active compounds read low 1.01 | locus YJL187C, strain SWE1 (second series), active compounds read low 1.03 | locus YJR043C, strain POL32, active compounds read low 0.994 | locus YJR066W, strain TOR1, active compounds read low 0.953
